# Assay results published in the supplement of paper PMC6555819.
# Key:
# Assay in all cases: PBM binding z-score (relative to random genomic background probes); higher = stronger binding; sequences stand for … in GC…GCGATTGACAGCGTAGAATGAAGG
# [1] = test system: PPARg:RXRa DBDmut IVT, anti-RXR (DBD mutation: RXRa K156A/R161A, NR concentration 270 nM, RXRa partner concentration 90 nM)
# How it was run: (§1)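 The probes on custom Agilent 4×180K protein-binding microarrays were double-stranded, with 34-nt variable regions bearing direct-repeat seeds, single-nucleotide variants, half-site ablations and random human genomic background sequences. Incubation lasted 1 h with ligand-free nuclear receptor dimers in PBS pH 7.4, 2% milk, 0.02% Triton X-100, 1 mM DTT, 0.2 mg/mL BSA and 0.4 mg/ml salmon testes DNA. Antibodies against each partner (one per run) detected bound dimers, and fluorescence scans were regression-normalized. Binding z-scores take the random background probes as reference.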
# [2] = test system: PPARg:RXRa IVT, anti-PPARg (NR concentration 270 nM, RXRa partner concentration 90 nM)
# How it was run: as §1
# [3] = test system: PPARg DBDmut:RXRa IVT, anti-PPARg (DBD mutation: PPARg1 K132A/R137A, NR concentration 270 nM, RXRa partner concentration 90 nM)
# How it was run: as §1
# [4] = test system: PPARg DBDmut IVT, anti-PPARg (DBD mutation: PPARg1 K132A/R137A, NR concentration 270 nM)
# How it was run: as §1
# [5] = test system: PPARg homodimer (NR concentration 180 nM)
# How it was run: as §1
# [6] = test system: PXR:RXRa (NR concentration 270 nM, RXRa partner concentration 90 nM)
# How it was run: as §1
# [7] = test system: PXR homodimer (NR concentration 270 nM)
# How it was run: as §1
# [8] = test system: RARa:RXR (NR concentration 270 nM, RXRa partner concentration 90 nM)
# How it was run: as §1
# [9] = test system: RARa homodimer (NR concentration 270 nM)
# How it was run: as §1
# [10] = test system: RARb:RXRa (NR concentration 270 nM, RXRa partner concentration 90 nM)
# How it was run: as §1
Sequence,PBM binding z-score [1],PBM binding z-score [2],PBM binding z-score [3],PBM binding z-score [4],PBM binding z-score [5],PBM binding z-score [6],PBM binding z-score [7],PBM binding z-score [8],PBM binding z-score [9],PBM binding z-score [10]
GCATATAGGTAATACATGGTGAAAGTCCGATTGT,3.87,2.35,0.904,0.833,0.511,0.00943,0.145,0.174,0.397,-0.202
CCTACTTGGCCAAAGGTCATTGATTCCAATGCTC,2.53,4.83,0.228,0.876,3.67,5.46,2.07,5.85,1.65,4.57
CTCGAAAGGTCGTGCTCAGGTGTGTATACCAAAC,0.974,2.05,0.571,-0.156,3.36,3.32,0.146,4.07,-0.478,3.99
CCTAGTTGGTGAGGAGGTCACACACCGGATATGA,0.486,2.56,0.735,0.147,3.46,3.86,1.61,4.11,1.97,3.1
TGAATGAGGTTAAAGATCATGGAACGTGGCGTCG,1.79,3.19,0.0999,-0.204,0.9,2.49,0.119,3.73,0.174,2.04
GCTTCTAGATCAAGGTTAAGAAAGACTAAGCTAA,0.942,0.862,-0.0506,0.106,0.0754,0.437,0.0298,0.885,-0.746,0.841
AATACAGGGTTATCGTAGGCCAGAGTACGCACAG,0.539,1.12,0.626,0.739,0.97,1.59,-0.0696,1.79,0.276,1.3
CGTCCAAGGTCAGCAGGTCAGTGCAAGCGACGTG,3.15,3.71,-0.109,-0.869,3.88,3.68,0.651,4.87,0.357,5.27
AGTCAAAGTTCATTAGGTAACGTAAGATTCAGCT,1.93,4.02,1.72,1.88,3.26,4.83,6.94,3.77,1.92,4.7
TCTGCTAGGTCAACGATGGTGAGCTAATCTGCTA,4.06,4.11,0.101,-0.356,0.2,0.739,-1.18,1.68,-1.07,3.98
TCATATAGGTAAAACAGGTGAAAGTCGGCATCTA,3.88,2.77,0.289,1.07,1.06,0.972,0.0725,1.62,1.05,0.579
ATATGTAGGTTATCGGGTAATTCAGTTTGCGCAT,7.14,7.39,1.87,2.29,2.19,1.23,1.15,1.11,1.97,1.02
ATCTCTAGGTAAGACTCAGTTAAGTGAAGAACGC,1.7,1.21,0.936,1.52,0.709,0.115,0.648,0.211,1.29,0.0635
TGTCAAAGTTCAAAGGTAACTTAAGTATCCACAC,0.229,4.39,1.49,1.25,2.75,5.84,3.49,6.36,1.36,5.23
CCTAGCAGGCCAATCTGGGTCACTGAAGGCTTGA,4.44,5.17,0.524,0.356,0.812,0.783,-0.752,1.67,-0.428,1.64
CCTTACGGGTCAATGACAGGTTATAGCATTTGGA,2.52,2.91,0.126,0.222,4.22,3.44,0.512,4.2,0.757,3.97
AGAACGAGGGCAATGAGTTGATCGCACGGGTGGC,2.79,2.63,0.67,0.015,-0.315,1.75,5.1,0.134,-0.671,2
CGAACTAGGTCAGAACAGGGCAGTGAAGGATGAT,7.23,7.22,1.72,-0.191,1.19,1.26,0.00717,0.81,0.0682,3.15
TGAATGAGGTTAAAGATCAGGGACCGTGGCGTCG,1.93,3.65,0.741,0.491,1.52,1.94,-0.23,2.91,0.149,1.96
CGTCCAAGGTCAATGCTAGGTCAGTGGAAGCATT,3.31,3.57,-0.546,-0.435,5.36,4.87,1.99,6.1,1.39,5.17
CCTACTGGGCCACGAAAGATCATTGATTCAGTGA,5.69,5.25,0.632,-0.411,0.215,-0.421,-0.111,-0.0697,-0.401,0.211
TCATATAGGTAAAAGTGAAAGTCGAACGATATGA,3.02,2.69,1.14,1.16,0.424,0.212,0.0345,0.234,0.539,0.22
TCAGATAGGTGAAGGTAACTCAGGTACGCAGTCG,3.31,1.87,0.193,-0.0331,0.849,0.435,0.291,0.668,0.648,1.1
ACTATTAGTTGACTTAGGGCAAACGATACGACGC,0.0351,0.568,1.39,1.52,0.392,0.274,0.0698,0.533,0.0866,0.712
CCTTACGGGTCACTGACAGGTTATAGCATTTGGA,3.49,3.75,0.989,0.078,3.59,3.81,-0.141,4.92,1.13,4.02

Sequence,PBM binding z-score [1],PBM binding z-score [2],PBM binding z-score [3],PBM binding z-score [4],PBM binding z-score [5],PBM binding z-score [6],PBM binding z-score [7],PBM binding z-score [8],PBM binding z-score [9],PBM binding z-score [10]
TCATGTAGATCAATAGAGGTTAAGAAAGTGCGCT,2.25,0.891,0.493,0.436,0.475,3.08,0.426,1.85,0.825,1.02
GCTGCTAGGTCAGGTTGGTCAGCTACCGGGTACG,2.57,2.37,-0.857,-0.886,0.811,0.288,-0.331,0.391,-0.864,3.32
CGTCCAGGGTCAATGCTAGGTCAGTGAAAGCATT,1.7,3.15,-0.224,0.0209,3.59,4.54,-0.194,6.03,0.75,4.82
CCTAGTTGGTCAGGAGGTCTCACACCGGATATGA,0.196,1.02,-0.277,0.59,1.25,-0.0259,0.521,0.0681,1.06,0.838
TCGATTAGTTGATTAGGGCAACCGAAACAGCGGA,1.68,1.02,-0.465,0.363,0.609,0.11,-0.141,0.208,0.0713,0.744
TTACCACGGTGAAGGTCGTTGATCCCTCTGTAGA,0.157,1.1,-0.118,-0.0664,0.191,1.13,0.169,1.59,-0.497,1.17
TATACAGGGTCCAAGGCCAGAGTACGAATGTCGA,-0.0833,0.889,1,0.775,0.44,0.336,0.699,0.0317,0.427,1.2
AGTCAAAGTTCTCTAGGTAACGTAAGATTCAGCT,1.68,2.51,0.928,0.591,0.225,0.000883,0.167,0.366,0.183,0.732
AGAATGAGGTTATACGTAGATCAAGGAAGAAAGT,4.05,2.17,1.37,0.946,1.39,1.25,0.179,1.97,0.408,1.58
CCTTACGGGTCACTGACTGGTTATAGCATTTGGA,3.65,3.69,0.987,0.315,3.15,3.1,0.287,4.06,2.05,4.02
CCGACAGGGGCAGAAAGGTTACCATACCATCCGG,-0.112,0.0354,-1.22,-0.752,1.16,1.25,0.36,1.92,0.385,1.95
TAGTCTAGGTCATTGGGCCAGTATAGTACGCATC,5.99,6.49,2.81,2.94,3.92,1.95,0.361,2.72,1.24,3.81
CCTACTGGGACATTCAGAGGTCATTGATCATATG,4.26,3.96,0.709,0.697,3.07,5.15,3.43,4.96,1.35,3.11
AGAATGAGGTTATTCGTAGATCAGGGAAGAAAGT,2.54,2.22,0.846,0.521,0.454,1.44,0.494,1.98,0.0936,1.36
CATACAGGATCAGCTAGGCCAGAGTAGGGACGGC,-0.103,-0.208,0.289,0.351,0.422,-0.609,-0.0917,-0.441,0.241,-0.093
TAGCCTAGGTCATTCAGGGCCCAGTATAGAAAGC,1.83,2.54,0.246,-0.28,1.19,1.88,-0.155,2.32,-0.0549,3.54
CGTCCAAGCTCAATGCTAGGTCAGTGAAAGCATT,0.189,0.0626,-1.2,-1.34,-0.137,0.0332,-0.275,0.319,-0.477,0.961
ACTAGTTGGTCAGATGAGGTCACACACAATTCGG,1.63,2.78,1.26,1.93,3.45,5.55,2.21,4.72,2.3,3.3
CTAGACAGGTGAAAGGTAACTCAGTCTGGTACGC,1.94,3.43,0.142,0.0221,0.635,0.951,-0.397,1.91,-0.0814,1.22
CCTATTAGTTGACCATAAGCGCAACCGAAGCTCG,0.822,0.118,1.15,0.388,2.28,0.436,1.11,0.706,2.45,0.701
AGTCAAAGTTCAGGACGCGGTAACGTAAAGCACG,-0.435,1.23,-0.53,-0.304,1.62,2.37,0.876,2.21,0.353,4.19
CTCGAAAGGTCGCGCTCAGGTGAGTATACCAAAC,1.22,2.52,1.3,0.149,2.13,3.65,-0.145,4.74,-0.225,4.46
TCAGACAGGTGAAGGTAAGTCAGGTACGCAGTCG,2.4,1.07,-0.136,-0.843,1.02,0.265,0.282,0.741,0.234,1.08
ACTAGCAGGCCAACTTTGGGTCACTCAAACAAAG,1.25,1.4,0.153,-0.0474,0.721,0.676,-0.281,1.52,-0.417,1.74
